The source of these data is PubChem BioAssay.

Calls of active or inactive are those of the source.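 Rule for the calls, unless noted: active = visual image review flags a hit and inhibition of aggregation exceeds 20%; inconclusive = visual hit but inhibition at or below 20%; inactive = no hit on visual image review.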

The nature of one assay: inhibitors of TNFa-induced NFkB p65 translocation, primary screen, imaging, HUVEC, MLSMR starter and 10KST1 sets (AID 438;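 active = inhibition above 20% together with a positive visual image hit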;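 note: compound added about 3h40 before a 20 min TNFalpha stimulation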;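 for inhibition: signal is the nuclear over cytoplasmic p65 intensity ratio per well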). Particulars: HUVEC TNFa-induced p65 nuclear translocation; cell count: measured here: nuclei count (cytotoxicity indicator), at 2.08 µM; inhibition: at 2 µM, stronger effect = higher value, 0% TNFa-plus-vehicle, 100% no-TNFa wells.
In the case of `CCN(CCCNC(=O)C1CCN(S(=O)(=O)c2cccc3nonc23)CC1)Cc1ccccc1`, the inhibition was 16.9% (inactive) and the cell count is 297.

Regarding `CCCCn1c(NCCC)nc2c1c(=O)[nH]c(=O)n2C`, the cell count was found to be 383 and the inhibition was -6.2% (inactive).

In the case of `N#Cc1ccccc1Cn1c(=O)n(Cc2ccc(C(=O)NCc3ccco3)cc2)c(=O)c2ccccc21`, the inhibition was -11.4% (inactive) and the cell count stood at 689.

In the case of `CCOCCCn1c(=S)[nH]c2cc3c(cc2c1=O)OCO3`, the inhibition is 3% (inactive) and the cell count was 453.

As to `CCCSc1nnc(-c2ccccc2NC(=O)CC)c(=O)[nH]1`, the inhibition is -9.3% (inactive) and the cell count came to 632.

As for `CC(C)Cc1nnc(NC(=O)CCC(=O)N2CCOCC2)s1`, the inhibition is 8.1% (inactive) and the cell count turned out to be 597.

For the compound `O=C(Nc1ccncc1)C1c2ccccc2Oc2ccccc21`, the cell count came out at 722 and the inhibition is 2.8% (inactive).

`O=[n+]1cc(-c2ccc(F)cc2)n([O-])c2c1CCC2`: the cell count is 391 and the inhibition was 6.5% (inactive).

For the compound `COCCn1nnnc1CN(CCCN1CCOCC1)Cc1cc2c(C)ccc(C)c2[nH]c1=O`, the inhibition is -8.8% (inactive) and the cell count is 612.

Regarding `CSc1ccc(S(=O)(=O)Nc2cccc(F)c2)cc1`, the inhibition was 1% (inactive) and the cell count turned out to be 342.

Another assay is described as follows: reduction of polyQ htt aggregates in cells – imaging, exon1htt(103Q)mCFP cells, high-content imaging, primary screen (AID 483).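 For nuclei count: percent of the per-plate median nuclei count of sample wells.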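 Note: compound exposure lasted 3 days before fixation.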 Particulars: exon1htt(103Q)mCFP cell line, aggregate imaging, at 2 µM; inhibition of aggregation: stronger effect = higher value; nuclei count: measured here: cell count, toxicity.
As to `N#CCCN1CCN(S(=O)(=O)c2ccc(S(=O)(=O)NC3CCCCC3)cc2)CC1`, the inhibition of aggregation was -20.2% (inactive) and the nuclei count worked out at 124%.

On to `CCCN(CCC)C(=O)c1c(C)[nH]c(C(=O)OCC)c1C`, for which the nuclei count is 109% and the inhibition of aggregation was 2% (inactive).

With `c1ccc2c(c1)CC(N1CCCCC1)c1ccccc1N2` (stereo not drawn), the nuclei count turned out to be 107% and the inhibition of aggregation is 10.2% (inactive).

Consider `CCOC(=O)N1CCN(C(=O)CSc2nnc(Cc3ccccc3)o2)CC1`, for which the nuclei count worked out at 123% and the inhibition of aggregation was 10.1% (inactive).

With `COc1ccc(CCNS(=O)(=O)c2ccc3oc(C(=O)O)c(C)c3c2)cc1OC`, the nuclei count was determined as 107% and the inhibition of aggregation is 3.9% (inactive).

Turning to `Cc1cc(NC(=O)CSc2nc3c(c(=O)n2Cc2ccccc2)SC(C)C3)no1` (stereo not drawn), the inhibition of aggregation was -16.2% (inactive) and the nuclei count came out at 77.3%.

In the case of `c1ccc(OCc2nc(-c3ccccc3)no2)cc1`, the inhibition of aggregation is 12.9% (inactive) and the nuclei count came out at 87.7%.

For `CC1CCN(C(=O)CCNS(=O)(=O)c2ccccc2)CC1`, the nuclei count was determined as 101% and the inhibition of aggregation is -20.3% (inactive).

Consider `COc1ccccc1Oc1coc2c(CN3CCN(C)CC3)c(O)ccc2c1=O`, for which the nuclei count came to 107% and the inhibition of aggregation was -8.8% (inactive).

`CCS(=O)(=O)N1CCCC(C(=O)NCc2ccccc2Cl)C1` (stereo not drawn): the inhibition of aggregation was -1.1% (inactive) and the nuclei count came out at 107%.

In the case of `Cc1ccc(NC(=O)c2ccco2)c(NC(=O)c2cccs2)c1`, the inhibition of aggregation was 9.4% (inactive) and the nuclei count was determined as 103%.

For the compound `Cc1cccc(-n2nc3c(c2NC(=O)CCC2CCCCC2)CS(=O)C3)c1C` (stereo not drawn), the inhibition of aggregation was -46.2% (inactive) and the nuclei count came to 80%.

Take `Cc1nc(N)c(C#N)c(-c2cccnc2)c1C`: the inhibition of aggregation is 30.9% (inactive) and the nuclei count worked out at 85%.

Turning to `COc1ccc(N2CCN(C(=O)C(C)(C)Oc3ccc(Cl)cc3)CC2)cc1`, the nuclei count worked out at 96.2% and the inhibition of aggregation is 4.4% (inactive).

`CN1C(=O)CCC1(O)c1ccccc1` (stereo not drawn): the inhibition of aggregation is 18.6% (inactive) and the nuclei count is 54.1%.

Take `Cc1cc(=O)n(C)c(=O)n1CCCCCN1CCCC1`: the inhibition of aggregation was -3.3% (inactive) and the nuclei count was 106%.

`COc1ccc(N2CCN(Cc3nc4c(c(=O)[nH]c(=O)n4C)n3CC(C)=O)CC2)cc1`: the inhibition of aggregation was -29.1% (inactive) and the nuclei count stood at 126%.

Consider `COC(=O)c1ccccc1NC(=O)CSc1nc2c(c(=O)n(C)c(=O)n2C)n1C`, for which the nuclei count worked out at 95.9% and the inhibition of aggregation is -5.1% (inactive).

Consider `Cc1csc2ncc(C(=O)Nc3ccccc3Cl)c(=O)n12`, for which the nuclei count stood at 95.1% and the inhibition of aggregation is -20% (inactive).

Turning to `Cc1nc(-c2cccc(N)c2)cs1`, the nuclei count worked out at 77.8% and the inhibition of aggregation is -14.5% (inactive).

Regarding `Cn1c(=O)c2c([nH]c(=O)n2C)n(C)c1=O`, the inhibition of aggregation is 2.6% (inactive) and the nuclei count was 104%.

Take `COc1ccc(NC(=O)c2cc(C3CC3)on2)c(OC)c1`: the inhibition of aggregation is -2.2% (inactive) and the nuclei count worked out at 116%.

As for `Cc1nnc(SCc2cc(=O)[nH]c(N3CCCCC3)n2)s1`, the inhibition of aggregation is 0.6% (inactive) and the nuclei count was 96.3%.

Take `CCN1CCN(Cc2nc3c(c(=O)[nH]c(=O)n3C)n2Cc2ccccc2Cl)CC1`: the nuclei count stood at 71.4% and the inhibition of aggregation was 7.9% (inactive).

Regarding `CSc1ccc(-c2nc(CSCC(=O)N3CCOCC3)c(C)o2)cc1`, the inhibition of aggregation was -6% (inactive) and the nuclei count was determined as 89.5%.

`Cc1ccc(OCCN2CCN(C(=O)CCC(=O)Nc3nnc(C)s3)CC2)cc1`: the inhibition of aggregation is -14.8% (inactive) and the nuclei count was found to be 100%.

On to `COc1ccccc1NC(=O)Cc1noc(CSc2cc(C)c3ccccc3n2)n1`, for which the nuclei count turned out to be 81.6% and the inhibition of aggregation was 25.7% (inactive).

In the case of `COc1cc2nc(SCC(=O)NC3CC3)n(CCC3=CCCCC3)c(=O)c2cc1OC`, the nuclei count was 101% and the inhibition of aggregation is 0.8% (inactive).

Consider `Cc1oc2cc3c(C(=O)OCCN(C)C)c(C)oc3cc2c1C(=O)OCCN(C)C`, for which the inhibition of aggregation was -22.9% (inactive) and the nuclei count amounted to 95.2%.

Consider `CCN(CCCNC(=O)C1CCN(S(=O)(=O)c2cccc3nonc23)CC1)Cc1ccccc1`, for which the nuclei count came to 92.7% and the inhibition of aggregation is 14.3% (inactive).

With `CCCCn1c(NCCC)nc2c1c(=O)[nH]c(=O)n2C`, the inhibition of aggregation is -0.7% (inactive) and the nuclei count was determined as 114%.

Regarding `N#Cc1ccccc1Cn1c(=O)n(Cc2ccc(C(=O)NCc3ccco3)cc2)c(=O)c2ccccc21`, the nuclei count turned out to be 83.9% and the inhibition of aggregation was -4.5% (inactive).

As to `CCOCCCn1c(=S)[nH]c2cc3c(cc2c1=O)OCO3`, the inhibition of aggregation was -8.1% (inactive) and the nuclei count worked out at 92%.

For `CCCSc1nnc(-c2ccccc2NC(=O)CC)c(=O)[nH]1`, the inhibition of aggregation was -17.5% (inactive) and the nuclei count worked out at 86.8%.

Consider `CC(C)Cc1nnc(NC(=O)CCC(=O)N2CCOCC2)s1`, for which the inhibition of aggregation is -2% (inactive) and the nuclei count worked out at 106%.

Turning to `O=C(Nc1ccncc1)C1c2ccccc2Oc2ccccc21`, the nuclei count turned out to be 90.9% and the inhibition of aggregation was 1.3% (inactive).

As to `O=[n+]1cc(-c2ccc(F)cc2)n([O-])c2c1CCC2`, the inhibition of aggregation was 8.8% (inactive) and the nuclei count came out at 103%.

For the compound `COCCn1nnnc1CN(CCCN1CCOCC1)Cc1cc2c(C)ccc(C)c2[nH]c1=O`, the nuclei count is 112% and the inhibition of aggregation was -0.2% (inactive).

Consider `CSc1ccc(S(=O)(=O)Nc2cccc(F)c2)cc1`, for which the inhibition of aggregation is -4.6% (inactive) and the nuclei count worked out at 82.9%.
